# Screening data deposited in PubChem by several laboratories.
# Mcl1 Bid PPI: Mcl-1/Bid interaction inhibition; actives 0.97% (n = 220,000); Q07820; AID 1021; inhibition, % at 21.7 µM; TR-FRET Mcl-1/Bid-Dy647 peptide binding, 1536-well;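 active = compounds that cut the binding signal by more than half at the single screening dose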;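 also: His-tagged Mcl-1 with europium anti-His antibody binding Bid BH3 peptide; 0% = Mcl-1 plus peptide wells and 100% = peptide-only wells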
# Target sequence (Q07820 whole entry, looked up): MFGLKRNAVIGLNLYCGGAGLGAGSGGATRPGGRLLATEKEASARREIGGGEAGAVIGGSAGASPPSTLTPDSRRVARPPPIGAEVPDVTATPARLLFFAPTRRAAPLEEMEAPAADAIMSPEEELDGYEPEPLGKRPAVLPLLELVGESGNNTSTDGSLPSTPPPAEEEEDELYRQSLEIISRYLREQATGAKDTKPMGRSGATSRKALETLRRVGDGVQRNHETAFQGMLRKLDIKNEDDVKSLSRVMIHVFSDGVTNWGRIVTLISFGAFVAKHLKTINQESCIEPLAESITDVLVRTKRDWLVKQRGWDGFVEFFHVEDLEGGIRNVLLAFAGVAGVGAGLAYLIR
# Mcl1-Noxa inh: Mcl-1/Noxa interaction inhibition; Q07820; TR-FRET Mcl-1/Noxa peptide binding, 2 h; inhibition, % at 21.7 µM; actives 1.5% (n = 220,000); AID 1022;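 active = compounds that cut the protein-peptide binding signal by more than 50% relative to plate controls in a single-dose test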;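 also: His-tagged Mcl-1 with rhodamine Noxa BH3 peptide and terbium anti-His antibody; 0% = Mcl-1 plus Noxa peptide wells and 100% = peptide-only wells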
# Pf gametocyte: inhibitors of late stage P. falciparum gametocyte viability; P. falciparum stage V gametocytes, ATP luminescence, 24 h; inhibition, % at 10.9 µM; actives 0.065% (n = 150,000);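 active = inhibition above the mean plus 3 SD of compounds within the control limits, set per campaign, cut at about 38% in these data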;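 also: 0% = DMSO wells and 100% = medium only without gametocytes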
# Hck Nef HTS: human Hck-Nef kinase inhibition. Recombinant Hck-YEEI plus Nef, Z-Lyte FRET kinase assay. AID 463187. P08631. inhibition, % at 20 µM. actives 0.68% (n = 220,000);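 active = Hck-Nef kinase inhibition above about 50%, limit read from the data; inactive = inhibition below that limit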;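 also: 0% = DMSO with Hck plus Nef and 100% = Hck alone without Nef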
# Bim-Mcl-1: inhibitors of Bim-Mcl-1 interaction, human | Q07820 | actives 0.1% (n = 190,000) | Bead-based flow cytometry, Bim peptide-Mcl-1 binding | inhibition, % at 10 µM; in the data active = inhibition above about 40%;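 also: 0% = no compound tracer wells and 100% = peptide blocker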
# 14-3-3 Bad PPI: disrupts binding of bovine 14-3-3 zeta to phospho-Bad peptide | P63103 | TR-FRET 14-3-3zeta/Dy647-pBad peptide displacement, 1 h | inhibition, % at 21.7 µM | actives 0.71% (n = 220,000) | AID 781;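 active = inhibition above about 70%, limit read from the data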;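 also: 0% = full 14-3-3 plus peptide FRET controls and 100% = background without 14-3-3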
# Target sequence (P63103 whole entry, looked up): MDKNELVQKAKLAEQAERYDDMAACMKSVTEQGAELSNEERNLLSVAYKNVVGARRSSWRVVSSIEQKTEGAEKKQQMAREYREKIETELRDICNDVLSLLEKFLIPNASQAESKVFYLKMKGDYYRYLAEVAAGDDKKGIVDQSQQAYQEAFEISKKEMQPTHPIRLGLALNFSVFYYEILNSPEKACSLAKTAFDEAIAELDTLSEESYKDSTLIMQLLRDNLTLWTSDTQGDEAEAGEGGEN
# Numbers without * were called inactive; i = inactive; . = no result shown; [ ] = dose if it differs, or a comment. This is a sample that favours compounds with a hit; in the whole collection about 2.9% have one here.
SMILES,Mcl1 Bid PPI,Mcl1-Noxa inh,Pf gametocyte,Hck Nef HTS,Bim-Mcl-1,14-3-3 Bad PPI
O=C(N/C(=C\c1ccccc1)C(=O)N1CCCCCC1)c1ccccc1,-23.4,20.0,-1.3,22.8,-1.0,-5.7
CCOC(=O)CSc1nnc(CSc2nc3ccccc3s2)n1C,-1.9,4.0,4.7,0.6,-1.0,9.4
CCN(CC)C(=O)CN(C)S(=O)(=O)c1cccc2nsnc12,75.6*,-7.3,.,0.8,-1.0,-8.1
CC(=O)N(c1ccccc1C)C1CCCC1,-18.4,0.1,2.4,4.3,0.0,-12.0
COc1cnn(-c2ccc(Br)cc2)c(=O)c1SCc1ccccc1,-29.3,76.0*,-30.8,0.9,-4.0,-13.8
Cc1ccc(C2=NN=C(NC(=O)CSc3nnc4c5ccccc5n(C)c4n3)SC2)cc1,-3.2,63.5*,.,10.5,-1.0,4.4
O=C(NC(=S)Nc1ccc2c(c1)OCCO2)c1ccccc1F,67.8*,33.1,.,-0.2,-3.0,-2.3
O=C(CSc1ncnc2c1oc1ccccc12)Nc1ccc2c(c1)OCCO2,-148.1,i,-13.5,6.7,-1.0,-1.1
Cc1ccc(S(=O)(=O)Nc2ccccc2C(=O)NCc2cccnc2)cc1,12.2,66.1*,-1.2,-6.6,0.0,10.0
CN(C)S(=O)(=O)c1cccc(C(=O)OCC(=O)c2ccc3c(c2)NC(=O)CO3)c1,-12.4,7.2,11.4,0.1,89.0*,4.6
CCn1c(SCCN2CCCCC2)nnc1-c1ccc(S(=O)(=O)N2CCOCC2)cc1,25.8,26.7,6.6,0.3,-3.0,74.6*
COc1ccc(NC2=NCC(=O)N2Cc2cccs2)cc1,17.4,32.2,.,-0.4,2.0,74.9*
CCOC(=O)c1cc2oc(C(c3nnnn3C3CCCCC3)N3CCOCC3)cc2[nH]1 (centres undefined),-14.1,9.4,.,2.7,-4.0,7.6
Cc1cccc(NC(=O)CN2C(=O)N/C(=C\c3ccc(-c4cccc(C(=O)O)c4)o3)C2=O)c1,-26.1,15.2,-3.4,80.1*,.,2.7
COc1ccc2c(-c3cc4ccc(OCc5ccc(F)cc5)cc4oc3=O)cc(=O)oc2c1,55.9*,-1.8,.,-2.3,0.0,92.0*[fluorescence artefact?]
c1cnn(Cc2cnc(N3CCOCC3)s2)c1,-40.7,-5.4,6.5,1.6,4.0,-7.0
COc1cc(SC)ccc1C(=O)N1CCN(c2ccc(O)cc2)CC1,-29.2,23.6,-9.8,27.9,-1.0,-6.0
COc1ccc(/C=N/NC(=O)CN2CCSCC2)c(OC)c1,-7.3,60.2*,.,2.4,3.0,15.8
Cc1ccc(Cn2c(=O)oc3ccccc32)cc1,-4.6,8.0,5.7,21.2,0.0,-4.1
O=C(CSc1nc2ccc([N+](=O)[O-])cc2[nH]1)c1ccc2ccccc2c1,29.5,62.5*,.,3.7,0.0,-11.3
CCOC(=O)c1c(C)[nH]c(C(=O)COC(=O)CNC(=O)c2ccc(Cl)cc2Cl)c1C,-3.7,5.0,14.1,1.1,-3.0,-26.8
COc1ccc(N2CCN(c3oc(-c4ccccc4OC)nc3C#N)CC2)cc1,-35.6,15.7,.,-0.7,-6.0,-10.8
O=C1OCC2OC(O)C(O)C(O)C2OC(=O)c2cc(O)c(O)c(O)c2-c2c(O)c(O)c3oc(=O)c4c(c(O)c(O)c5oc(=O)c2c3c54)-c2c1cc(O)c(O)c2O (centres undefined),-9.8,104.7*,.,3.8,.,75.2*
CCOc1ccccc1N1CCN(C(=S)NC(=O)C23CC4CC(CC(C4)C2)C3)CC1,-35.5,-3.1,.,1.0,-4.0,-6.4
CO/N=C/c1cccn1-c1nccc(OC)c1C#N,-25.6,4.9,.,-2.0,0.0,-7.4
SMILES,Mcl1 Bid PPI,Mcl1-Noxa inh,Pf gametocyte,Hck Nef HTS,Bim-Mcl-1,14-3-3 Bad PPI
CCOC(=O)Cn1c2ccc(OC)cc2c2nc3ccccc3nc21,58.9*,25.8,16.9,-0.3,3.0,34.9
O=C(O)CCN1C(=O)S/C(=C\c2cccnc2)C1=O,91.1*,13.0,-11.2,-13.1,.,-0.1
CC(C)(C)/C(O)=C(/C#N)c1nc2ccccc2[nH]1,-11.9,12.2,7.4,1.1,2.0,-11.5
CCCCNc1c2c(nc3c(-c4ccccc4)c(C)nn13)CCC2,-25.2,13.6,.,0.7,-4.0,-9.9
CC1(C)CC(=O)C=C(Nc2ccccc2C#N)C1,.,.,4.8,.,.,.
CC(=O)c1c(C)nc(-c2ccc(Cl)cc2)nc1N=CN(C)C,3.0,19.9,12.7,0.9,-1.0,84.3*
O=C(Nc1ccc(Nc2ccccc2)cc1)c1ccc(Cl)cc1,.,.,5.9,.,.,.
O=C(CSc1nnc(-c2ccncc2)o1)NCc1ccccc1,-4.0,-1.4,-3.4,3.9,-5.0,-1.5
CCC(CC)C(=O)NCc1ccc(OC)cc1,-1.9,-12.1,21.5,-3.5,0.0,75.5*
COc1ccc(-c2c[n+](CC(=O)OC3CC(C)CCC3C(C)C)c3n2CCC3)cc1 (centres undefined),-22.9,2.5,-35.9,0.3,0.0,-2.2
O=[N+]([O-])c1ccc(-c2ccc(/C=N/c3c(-c4ccco4)nc4ccccn34)o2)c(Cl)c1,56.8*,62.1*,.,14.4,6.0,10.0
COc1cc(OC)c(OC)cc1CN1CCc2ccccc2C1,55.1*,8.0,8.8,0.1,6.0,22.7
COCc1nc(-c2ccc(-c3ccc(C)cc3)nc2OC)no1,-8.5,26.3,4.4,1.1,-2.0,6.1
Cc1nc(S/C(=C\c2ccc(OCc3ccccc3Cl)cc2)C(=O)O)n[nH]1,-36.0,-27.0,.,3.2,-3.0,4.7
O=C1c2ccccc2C(=O)N1CCc1nc(-c2ccncc2)no1,-38.7,-10.5,-11.3,-22.4,1.0,-5.8
CCN(CC)CCCNC(=O)CCC(=O)Nc1ccc2nc(N3CCCCC3)cc(C)c2c1,-10.6,20.4,6.1,34.9,0.0,4.1
COc1ccc(NS(=O)(=O)c2cccc(C(=O)N/N=C(\C)c3ccncc3)c2)cc1,-32.3,-10.2,11.6,6.5,-1.0,2.0
Cc1ccccc1NC(=O)c1ccc(CN2CCC(Cc3ccccc3)CC2)cc1,-15.8,-5.0,.,-0.8,0.0,-1.6
CCOc1cccc(/C(O)=C2/C(=O)C(=O)N(Cc3ccco3)C2c2ccncc2)c1 (centres undefined),-80.3,11.1,.,0.0,0.0,74.5*
Clc1ccc2nc(CN3CCCc4ccccc43)cn2c1,100.3*,47.0,-2.0,2.4,-4.0,5.7
CC(C)(O)C#Cc1ccc(CN2CCN(C3CCCCC3)C(CCO)C2)cc1 (centres undefined),-38.0,81.2*,-17.1,4.7,0.0,-4.2
COc1ccc(CNC(C)C2COc3ccccc3O2)c(OC)c1 (centres undefined),47.5,4.2,2.8,0.4,-4.0,28.3
CCOc1ccccc1CN(CCc1ccc2c(c1)OCO2)Cc1ccccn1,25.8,4.0,.,1.8,.,72.2*
Cc1nn(-c2ccc3ccccc3c2)c(=O)c2ccccc12,-9.4,7.3,.,16.9,-2.0,2.3
COc1cccc(N2CCN(CC(=O)c3c[nH]c4ccc(OC)cc34)CC2C)c1 (centres undefined),-15.8,13.3,.,-3.9,0.0,14.5
COc1ccc(C(=O)Nc2ccc(S(=O)(=O)NCc3ccco3)cc2)cc1OC,-55.2,15.9,-35.2,-0.3,1.0,7.2
Cc1cc(Cl)ccc1OCCCC(N)=O,-10.1,70.7*,.,2.7,-2.0,2.6
CCOC(=O)c1ccc(N=Nc2c(C)c(C#N)c(O)[nH]c2=O)cc1,-21.8,87.7*,-12.8,35.8,-2.0,6.1
